Screening data deposited in PubChem by National Center for Advancing Translational Sciences (NCATS).
BAZ2B block: blocks human BAZ2B. Q9UIF8. AlphaScreen BAZ2B-H3K14Ac peptide displacement. Potency, µM (doses to about 114 µM), without a hit: at the highest dose activity change, negative = inhibition, most hits filed as inhibitors. 360,000 compounds, 4.4% hits; note: potency is the fitted concentration of half-maximal effect; % is set by controls: 0 for no effect and ±100 for the full control effect; nearly all actives have a fitted effect of over 60% in size
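AlphaScreen displacement of biotin-H3(5-23)K14Ac peptide (50 nM final) from BAZ2B (50 nM final) in PBS pH 7.4, 0.01% Tween-20; complex preformed 30 min RT, then compounds (top 110 uM) 30 min RT, beads 20 min dark.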
JMJD2A Tudor: blocks the human JMJD2A Tudor domain | O75164 | AlphaScreen JMJD2A-Tudor / H3K4me3 peptide binding | Potency, µM (titrated, usually from 114 µM), without a hit: at the highest dose activity change, negative = inhibition, most hits filed as inhibitors | 390,000 compounds, 4.4% hits; note: potency is the fitted concentration of half-maximal effect; % is set by controls: 0 for no effect and ±100 for the full control effect; nearly all actives have a fitted effect of over 50% in size
G9a inh: G9a (human) methyltransferase inhibition. AID 504332. G9a H3K9 monomethylation, AlphaScreen, 2 h. 350,000 compounds, 8.8% hits. Potency, µM (doses to about 102 µM), without a hit: at the top dose activity, negative = inhibition, actives largely listed as inhibitors. Q96KQ7; note: potency is the fitted concentration of half-maximal effect; % is set by controls: 0 for no effect and ±100 for the full control effect; nearly all actives have a fitted effect of over 75% in size
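Enzyme 20 nM + cpd, 15 min RT; add b-H3K9 pep 500 nM / SAM 20 uM; 2 h RT; anti-H3K9me1 Ab 0.5 ug/mL + SA donor / anti-rabbit acceptor beads 20 ug/mL each, 10 min; AlphaScreen read.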
HP1b binding inh: HP1-beta chromodomain-methylated histone interaction inhibition | AID 540317 | AlphaScreen HP1-beta / biotin-H3K9me3 peptide binding | P83916 | 390,000 compounds, 0.56% hits | Potency, µM (top dose mostly 114 µM), without a hit: at the highest dose activity change, negative = inhibition, usual class: inhibitors; note: potency is the fitted concentration of half-maximal effect; nearly all actives have a fitted effect of over 70% in size
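Compound inhibition of the preformed complex between 50 nM HP1-beta and 50 nM biotinylated H3K9me3 peptide was read by AlphaScreen. Buffer was PBS pH 7.4 with 0.01% Tween-20. Incubations ran 30 min at room temperature, with 10 ug/mL donor/acceptor beads.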
CtBP-E1A inh: inhibitors of CtBP/E1A interaction | 340,000 compounds, 0.49% hits | AID 651724 | activity change, % (test concentration not listed) | AlphaScreen GST-E1A/His-CtBP binding, 1536-well; stronger effect = lower value; in the data active = activity change below about -65%; inconclusive = mostly about -30% to -63%; note: % is set by controls: 0 for no effect and ±100 for the full control effect
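Homogeneous bead-based format: GST-tagged E1A captured on glutathione donor beads, His-tagged CtBP on nickel acceptor beads; compounds precede bead addition by 2 h at 37 °C.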
Six1-Eya2 inh: inhibitors of human Six1/Eya2 interaction; 360,000 compounds, 0.56% hits; activity change, % (no concentration beside the values); Q15475+O00167; AlphaScreen GST-Six1/His-Eya2 binding, biochemical; stronger effect = lower value; AID 651725; in the data active = activity change below about -65%; inconclusive = mostly about -30% to -63%; note: % is set by controls: 0 for no effect and ±100 for the full control effect
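Six1/Eya2 binding was read as AlphaScreen signal after compounds were pinned into GST-Six1 plus His-tagged Eya2 (5X stock 250/500 nM) in pH 8.0 Tris/NaCl/TCEP buffer, beads added, then incubated 1 h, 37 C, dark.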
Starred values were filed as active, the others as inactive; ? = inconclusive; . = not tested or not shown; [ ] = dose if it differs, or a comment. Shown are actives, neighbours in structure and some others; about 10% of the full set was active somewhere. Unless noted, calls come from the whole dose curve; as a rule, active = well fitted inhibition curve with a large enough effect; inconclusive = small, poorly fitted or top-dose-only effect; inactive = no such curve, though single readings can be large or run the other way.

SMILES	BAZ2B block	JMJD2A Tudor	G9a inh	HP1b binding inh	CtBP-E1A inh	Six1-Eya2 inh
Cn1cccc1/C=N/N1CCN(Cc2cccc3ccccc23)CC1	22µM*	32µM*	25µM*	?	-26	?
N#CC1=C(NC=NCc2ccccc2)Oc2ccc3ccccc3c2C1c1ccccc1 (stereo not drawn)	.	-30%	.	.	.	.
Oc1ccccc1C(=S)N1CCN(c2cccc(Cl)c2)CC1	45µM*	?	-9%[0.501 µM]	?	-10	-12
Cc1ccc2[nH]c(CSc3nnc(NC(=O)c4ccccc4C)s3)cc(=O)c2c1	56µM*	-21%	-44%[59 µM]	23%[57 µM]	.	.
c1ccc2c(c1)ncn2Cc1nnc2sc(-c3ccncc3)nn12	-25%	?	?	-26%	-3	-3
CN(Cc1ccccc1)c1oc(-c2ccco2)nc1C#N	45µM*	?	?	?	-25	-23
Cc1noc(C)c1CSc1ccccc1C(=O)OC(C)C(N)=O (stereo not drawn)	-27%	0%	?	21%	2	-1
Cc1nc2ccccn2c1-c1csc(Nc2ccc(C(=O)O)cc2)n1	?	-32%	?	43%	-30	-17
CCNC(=O)C1CC(=O)N(Cc2ccc3c(c2)OCO3)C(=Nc2ccc(F)cc2)S1 (stereo not drawn)	6%	-13%	12%[59 µM]	13%	3	7
CCn1c(C(C)NS(=O)(=O)c2ccc(Cl)cc2)n[nH]c1=S (stereo not drawn)	0%	20µM*	.	25%	6	2
CCCCN(CCCC)CCNC(=O)CSCc1ccc(C)cc1	50µM*	6.3µM*	3.5µM*	-32%	-3	-12
CC1CCN(S(=O)(=O)N2CCCC(C(=O)NCc3ccc(F)cc3)C2)CC1 (stereo not drawn)	-12%	11µM*	13%	-20%[57 µM]	-8	-15
Cc1ccc(CNC(=O)CCc2c(C)nn(-c3ccc(N4CCCCC4)nn3)c2C)cc1	-34%	-16%	1%[59 µM]	32%	.	.
CSCC[C@H](NC(=O)NCc1ccccc1F)C(=O)O	-14%	3%	45µM*	27%	-1	12
[O-][n+]1cccc2cccc(O)c21	.	-14%	.	5%[57 µM]	?	-26
CN(C)c1ccc(NS(=O)(=O)c2ccc(Cl)cc2)cc1	45µM*	56µM*	3.5µM*	?	-18	?
N#CCC(=O)Nc1ccc(C(=O)OCC(=O)C23CC4CC(CC(C4)C2)C3)cc1	7%	-27%	-5%	-6%	-2	-8
COc1ccccc1CNC(=O)CSc1nc2nc(C)c(Cc3ccccc3C)c(C)n2n1	9%	-15%	10%[59 µM]	52%	.	.
Cc1ccc(-n2ncc3c(NC4CCCCC4)ncnc32)cc1Cl	4%	-6%	4%[59 µM]	24%	.	.
Cc1ccc(C)c(NC(=O)CSc2c(C)cnc3c2c(=O)n(C)c(=O)n3C)c1	0%	7%	5%[59 µM]	26%	.	.
Cc1ccccc1NC(=O)C(NS(=O)(=O)c1ccc2c(c1)c(=O)n(C)c(=O)n2C)c1ccccc1 (stereo not drawn)	9%	-8%	?	48%	-1	-19
COC(=O)c1[nH]c2ccc(C)cc2c1NC(=O)Nc1ccccc1OC	3%	-6%	40µM*	13%	-7	0
CSc1cccc(NC(=O)c2ccc3c(c2)CCCN3S(C)(=O)=O)c1	-16%	-30%	4%[59 µM]	30%	.	.
COc1ccc(C(CC(=O)O)NC(=O)c2cc3ccccc3oc2=O)cc1OC (stereo not drawn)	-24%	0%	-3%[59 µM]	38%	.	.
Cc1cccc(OCc2nnc(SCC(=O)Nc3nccs3)o2)c1	79µM*	-32%	7%	44%	-93*	-94*
SMILES	BAZ2B block	JMJD2A Tudor	G9a inh	HP1b binding inh	CtBP-E1A inh	Six1-Eya2 inh
Cc1ccc(Cl)cc1N1CCN(CC(O)COCc2ccco2)CC1 (stereo not drawn)	50µM*	7.1µM*	11µM*	?	-2	-8
N#Cc1nc(Nc2ccc(Br)cc2)nc(NC2CCCC2)n1	.	-14%	.	.	.	.
O=C(CCNS(=O)(=O)c1ccc2c(c1)CCN2C(=O)C1CC1)N1CCN(c2cccc(C(F)(F)F)c2)CC1	-1%	-16%	-1%[59 µM]	29%[57 µM]	.	.
CCn1cc(/C=C/C(=O)Nc2ccc(C)cc2Br)cn1	4%	-2%	17%[59 µM]	42%	-5	1
CC(=O)NC(c1ccccc1)c1cc(Cl)c2cccnc2c1O (stereo not drawn)	35µM*	?	.	32%	-91*	-87*
Cc1ccc(SSc2cc(C)ccc2N)c(N)c1	50µM*	7.9µM*	?	14µM*	?	?
O=C1NC(=S)S/C1=C\c1ccc(SCc2ccccc2)o1	50µM*	25µM*	?	?	-17	-24
S=c1[nH]nc(-c2ccco2)n1/N=C/C=C/c1ccccc1	-32%	20µM*	0.71µM*	-17%	-26	-21
c1ccc2c(c1)CCN(C1=Nc3cccc4cccc1c34)C2	32µM*	?	?	?	-27	-20
CCc1n[nH]c(=S)n1/N=C/c1c(O)ccc2ccccc12	-24%	14µM*	?	37%	.	3
O=C(Nc1ccccc1C(F)(F)F)C1(S(=O)(=O)c2ccc(Cl)cc2)CC1	3%	-2%	-2%[59 µM]	48%	.	.
CN(C)c1ccc(CNC(=O)CN2C(=O)CSc3ccc(S(=O)(=O)N4CCCC4)cc32)cc1	?	?	11µM*	-23%	.	.
Cc1ccc(S(=O)(=O)NC2=C(N3CCN(Cc4ccccc4)CC3)C(=O)c3ccccc3C2=O)cc1	7.9µM*	7.1µM*	7.1µM*	8.9µM*	?	?
Cc1ccc(CSc2nc3ccc(NC(=O)C(C)C)cc3s2)cc1	-8%	-7%	-27%[59 µM]	32%	.	.
Fc1ccccc1CN1CCN(c2ncccn2)CC1	?	6.3µM*	22µM*	-31%	2	-12
Cc1ccc2nc(SCC(=O)N(CC(C)C)c3c(N)n(CC(C)C)c(=O)[nH]c3=O)[nH]c2c1	0%	-2%	?	44%	3	5
CCOc1cc2[nH]c(=S)n(C(C)C)c(=O)c2cc1OCC	17%	-4%	3%	49%	-6	-11
CC(C)c1ccc(NC(=O)c2cc(S(=O)(=O)N(C)C3CCCCC3)ccc2F)cc1	0%	-9%	6%[59 µM]	41%	.	.
CC(=O)c1cccc(S(=O)(=O)NC2CC2)c1	-23%	-8%	45µM*	28%	4	2
CCN(c1ccccc1)c1nnc(NC(=O)Nc2cccc(Cl)c2C)s1	-18%	-17%	?	18%	.	.
O=C(CCNS(=O)(=O)c1ccc2c(c1)CCN2C(=O)C1CC1)Nc1ccc(OC(F)(F)F)cc1	-11%	?	-15%[59 µM]	20%[57 µM]	.	.
COc1cccc(NC(=O)C2CCN(c3ccc(Sc4ccc(C)cc4)nn3)CC2)c1	-3%	-13%	-33%[59 µM]	22%	.	.
